# Laboratory results: PubChem BioAssay (NCATS)
# Records with an inconclusive call do not appear. A number with no mark means an inactive call. Calls of active or inactive are those of the source. The call rests on the fitted dose curve; in most records, active means well fitted cell-killing curve with a large enough effect; inconclusive means small, poorly fitted or top-dose-only effect, or effect the other way; inactive means no such curve, though single readings can be large or run the other way.
# Legend:
# [1] = Quantitative High-Throughput drug screen in 47 multiple myeloma cell lines against the NCATS MIPE library collection: OCIMY5_PLB cell viability assay (AID 1918988); further: nearly all actives have a fitted effect of over 65% in size
# How it was run: (§1)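 qHTS format: cells plated (500/well), pin-dosed with MIPE 4.0 compounds, kept 48 h at 37 °C. Readout was CellTiter-Glo luminescence, median RLU.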
# [2] = Quantitative High-Throughput drug screen in 47 multiple myeloma cell lines against the NCATS MIPE library collection: OPM1_PLB cell viability assay (AID 1918989); further: nearly all actives have a fitted effect of over 40% in size
# How it was run: as §1
# [3] = Quantitative High-Throughput drug screen in 47 multiple myeloma cell lines against the NCATS MIPE library collection: XG6_PLB cell viability assay (AID 1919865); further: nearly all actives have a fitted effect of over 40% in size
# How it was run: as §1
# [4] = Quantitative High-Throughput drug screen in 47 multiple myeloma cell lines against the NCATS MIPE library collection: XG1_PLB cell viability assay (AID 1919866); further: nearly all actives have a fitted effect of over 35% in size
# How it was run: as §1
# [5] = Quantitative High-Throughput drug screen in 47 multiple myeloma cell lines against the NCATS MIPE library collection: VP6_DJ cell viability assay (AID 1919867); further: nearly all actives have a fitted effect of over 40% in size
# How it was run: as §1
# [6] = Quantitative High-Throughput drug screen in 47 multiple myeloma cell lines against the NCATS MIPE library collection: PE2_PLB cell viability assay (AID 1919869); further: nearly all actives have a fitted effect of over 35% in size
# How it was run: as §1
# [7] = Quantitative High-Throughput drug screen in 47 multiple myeloma cell lines against the NCATS MIPE library collection: SKMM1_PLB cell viability assay (AID 1919863); conditions: SKMM1 myeloma viability, CellTiter-Glo ATP, 48 h; viability: stronger effect = lower value; further: nearly all actives have a fitted effect of over 35% in size
# How it was run: as §1
# [8] = Quantitative High-Throughput drug screen in 47 multiple myeloma cell lines against the NCATS MIPE library collection: U266_ATCC cell viability assay (AID 1919864); further: nearly all actives have a fitted effect of over 35% in size;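 on viability (% of DMSO control): 0% = media-only wells without cells and 100% = DMSO-only wells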
# How it was run: as §1
# [9] = Quantitative High-Throughput drug screen in 47 multiple myeloma cell lines against the NCATS MIPE library collection: UTMC2_PLB cell viability assay (AID 1919868); conditions: CellTiter-Glo ATP luminescence, 48 h; viability (% of DMSO control): at 45.8 µM (top of the series); further: nearly all actives have a fitted effect of over 55% in size;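 on viability (% of DMSO control): 100% = DMSO-only wells and 0% = media-only wells without cells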
# How it was run: as §1
# Potency means the concentration at half of the fitted maximal effect.
Structure (SMILES),Potency [1],Potency [2],Potency [3],Potency [4],Potency [5],Potency [6],viability [7],Potency [8],Potency [9],Potency [7]
O=C(Nc1ccccc1)Nc1ccc(-c2ccc(C(=O)[C@H]3CCC[C@H]3C(=O)O)cc2)cc1,20.9 µM (active),inactive,4.69 µM (active),2.96 µM (active),inactive,inactive,,,,
Nc1ccn([C@@H]2O[C@H](CO)[C@@H](O)[C@H]2O)c(=O)n1,inactive,inactive,,inactive,,inactive,113%,,,
COc1cccc(OC)c1-c1cc(C(=O)NC2(C(=O)O)C3CC4CC(C3)CC2C4)nn1-c1ccnc2cc(Cl)ccc12 (stereo unspecified),inactive,inactive,inactive,inactive,inactive,inactive,,,,
CCNC(=O)CCCC=CC[C@@H]1[C@H](C=CC(O)CCc2ccccc2)[C@@H](O)C[C@@H]1O (stereo partly specified),26.4 µM (active),inactive,inactive,inactive,inactive,inactive,,inactive,inactive,
O=C(O)c1ccc(O)c2ncc(N3CCOCC3)cc12,13.2 µM (active),inactive,,,,16.6 µM (active),,,,18.7 µM (active)
CNC(=O)c1cc(COc2nnc(Nc3ccc(Cl)cc3)c3ccoc23)ccn1,20.9 µM (active),inactive,,,,,,inactive,,
COc1ccc2ccc(=O)oc2c1CC=C(C)C,8.33 µM (active),inactive,,,,inactive,,13.2 µM (active),,
NC(=O)c1nnn(Cc2cc(Cl)c(C(=O)c3ccc(Cl)cc3)c(Cl)c2)c1N,26.4 µM (active),16.6 µM (active),18.7 µM (active),20.9 µM (active),20.9 µM (active),23.5 µM (active),,16.6 µM (active),,
Cc1nn(Cc2ccccc2Cl)c(C)c1CN(C)CC(O)COc1ccc(Cl)cc1 (stereo unspecified),10.5 µM (active),20.9 µM (active),20.9 µM (active),20.9 µM (active),20.9 µM (active),,,18.7 µM (active),20.9 µM (active),
CO[C@H]1/C=C\O[C@@]2(C)Oc3c(C)c(O)c4c(O)c(c(C=NN5CCN(C6CCCC6)CC5)c(O)c4c3C2=O)NC(=O)C(C)=CC=C[C@H](C)[C@H](O)[C@@H](C)[C@@H](O)[C@@H](C)[C@H](OC(C)=O)[C@H]1C,0.418 µM (active),0.264 µM (active),0.105 µM (active),,,0.118 µM (active),,16.6 µM (active),0.059 µM (active),7.43 µM (active)
Nc1nc(Cl)nc2c1ncn2[C@@H]1O[C@H](CO)[C@@H](O)[C@H]1F,0.0743 µM (active),1.48 µM (active),0.0235 µM (active),,0.187 µM (active),0.418 µM (active),,1.48 µM (active),0.332 µM (active),
Cc1cccc2c1CC[C@H](CN1CCC(c3c(Cl)cccc3Cl)CC1)C[C@@H]2O,2.64 µM (active),18.7 µM (active),20.9 µM (active),20.9 µM (active),14.8 µM (active),20.9 µM (active),,,,
c1ccc(-c2oc3ncnc(NC[C@@H]4CCCO4)c3c2-c2ccccc2)cc1,14.8 µM (active),13.2 µM (active),10.5 µM (active),,,16.6 µM (active),,16.6 µM (active),,
COc1ccc2c(c1)c(C1=C(c3c[nH]c4ccccc34)C(=O)NC1=O)cn2CCCN(C)C,37.2 µM (active),23.5 µM (active),,,20.9 µM (active),,,26.4 µM (active),,
CCN1CCC(n2cc(CNc3cc(Cl)c4ncc(C#N)c(Nc5ccc(F)c(Cl)c5)c4c3)nn2)CC1,4.18 µM (active),18.7 µM (active),14.8 µM (active),23.5 µM (active),,,,20.9 µM (active),,
O=C1C(c2c(O)[nH]c3ccccc23)=Nc2ccccc21,1.32 µM (active),inactive,0.296 µM (active),0.418 µM (active),,1.66 µM (active),,1.66 µM (active),inactive,
CCNC(=O)[C@H]1O[C@@H](n2cnc3c(N)nc(NCCc4ccc(CCC(=O)O)cc4)nc32)[C@H](O)[C@H]1O,0.0662 µM (active),inactive,,inactive,,0.0469 µM (active),,0.118 µM (active),,
COc1cc(N2CCN(C)CC2)ccc1Nc1nc(N)c(C(=O)c2c(Cl)cccc2Cl)s1,18.7 µM (active),20.9 µM (active),,23.5 µM (active),,,,18.7 µM (active),,
CC(C)[C@H](O)C(=O)N[C@@H](C)C(=O)N[C@@H]1C(=O)N(C)CCc2ccccc21,inactive,inactive,26.4 µM (active),,,inactive,,inactive,,
CCCCC(F)(F)[C@@]1(O)CC[C@H]2[C@H](CC(=O)[C@@H]2CCCCCCC(=O)O)O1,0.235 µM (active),inactive,,inactive,,inactive,,inactive,,
CCC[C@H](Nc1nc(-c2ccc(NC(=O)NCC)c(OC)c2)ncc1C)c1cccnc1,0.0166 µM (active),0.001 µM (active),,,,0.001 µM (active),,,0.001 µM (active),0.003 µM (active)
NCc1c[nH]c(=S)n1[C@H]1CCc2c(F)cc(F)cc2C1,9.35 µM (active),18.7 µM (active),18.7 µM (active),9.35 µM (active),3.32 µM (active),16.6 µM (active),,,,
CCOc1ccccc1N=Nc1c(C)[nH]n(-c2nc(-c3ccccc3)cs2)c1=O,1.18 µM (active),inactive,,,,inactive,,8.33 µM (active),,2.96 µM (active)

Structure (SMILES),Potency [1],Potency [2],Potency [3],Potency [4],Potency [5],Potency [6],viability [7],Potency [8],Potency [9],Potency [7]
CC(C)C[C@@H](N)[C@H](O)C(=O)N[C@H](C(=O)N[C@H](C(=O)N[C@@H](CC(=O)O)C(=O)O)C(C)C)C(C)C,inactive,4.69 µM (active),7.43 µM (active),2.64 µM (active),5.26 µM (active),18.7 µM (active),,,,
CCn1c(-c2nonc2N)nc2cncc(CNC3CCNCC3)c21,18.7 µM (active),,,,,5.9 µM (active),,inactive,,
O=C(O)C1=CC(O)C(O)[C@H](O)C1 (stereo partly specified),,inactive,inactive,inactive,,inactive,118%,inactive,,
CCCCCCOC(=O)N=C(N)c1ccc(NCc2nc3cc(C(=O)N(CCC(=O)OCC)c4ccccn4)ccc3n2C)cc1,20.9 µM (active),,11.8 µM (active),,,13.2 µM (active),,,,
CC(=O)OCC(=O)[C@@]1(O)CC[C@H]2[C@@H]3CCC4=CC(=O)C=C[C@]4(C)[C@@H]3[C@@H](O)C[C@@]21C,,inactive,,inactive,,inactive,,inactive,,0.0074 µM (active)
CCCC1OC2C[C@@H]3[C@H]4CCC5=CC(=O)C=C[C@]5(C)[C@H]4C(O)C[C@]3(C)[C@]2(C(=O)CO)O1 (stereo partly specified),0.0372 µM (active),,inactive,,inactive,inactive,,16.6 µM (active),,
CN1C(=O)C(Cc2c[nH]c3ccccc23)NC1=S (stereo unspecified),,inactive,inactive,inactive,7.43 µM (active),inactive,,5.9 µM (active),,0.418 µM (active)
O=C(O)CCC=CCC[C@@H]1[C@H](N2CCCCC2)[C@@H](O)C[C@@H]1OCc1ccc(-c2ccccc2)cc1,inactive,,inactive,,,inactive,,inactive,inactive,
CN[C@H]1[C@@H](O[C@@H]2[C@H](O[C@@H]3[C@@H](O)[C@@H](O)[C@@H](N=C(N)N)[C@@H](O)[C@@H]3N=C(N)N)O[C@H](C)[C@@]2(O)C=O)O[C@@H](CO)[C@@H](O)[C@H]1O,,inactive,inactive,,,inactive,,inactive,,0.946 µM (active)
CN1CC(=O)N2C(Cc3c([nH]c4ccccc34)[C@H]2c2ccc3c(c2)OCO3)C1=O (stereo partly specified),,inactive,,inactive,inactive,inactive,129%,inactive,,
COc1cc(C=CC(=O)O)ccc1O,inactive,,inactive,,inactive,,124%,,,
O=C(CO)N1CCC(c2[nH]nc(-c3ccc(Cl)cc3)c2-c2ccncn2)CC1,,3.32 µM (active),,inactive,1.05 µM (active),,,inactive,,0.59 µM (active)
Cc1cc2nc3c(=O)[nH]c(=O)nc-3n(CC(O)C(O)C(O)CO)c2cc1C (stereo unspecified),,18.7 µM (active),7.43 µM (active),,,inactive,,inactive,inactive,20.9 µM (active)
Cn1c(=O)c(Oc2ccc(F)cc2F)cc2cnc(NC3CCOCC3)nc21,18.7 µM (active),,,,,,,inactive,,
CC(O)=C(C#N)C(=O)Nc1ccc(C(F)(F)F)cc1,,16.6 µM (active),18.7 µM (active),16.6 µM (active),,8.33 µM (active),,23.5 µM (active),33.2 µM (active),18.7 µM (active)
COc1ccnc(CS(=O)c2nc3ccc(OC(F)F)cc3[nH]2)c1OC (stereo unspecified),inactive,,20.9 µM (active),,,inactive,150%,inactive,,
COc1cc([C@@H]2c3cc4c(cc3[C@@H](O[C@@H]3O[C@@H]5CO[C@@H](C)O[C@@H]5[C@H](O)[C@@H]3O)[C@H]3COC(=O)[C@H]23)OCO4)cc(OC)c1O,14.8 µM (active),14.8 µM (active),,,,1.18 µM (active),,,0.418 µM (active),
CC1(C)OC2CC3C4CC(F)C5=CC(=O)C=CC5(C)C4C(O)CC3(C)[C@]2(C(=O)CO)O1 (stereo partly specified),,inactive,,inactive,3.32 µM (active),,131%,inactive,inactive,
CCC=CC[C@H]1C(=O)CC[C@@H]1CC(=O)OC,,inactive,inactive,inactive,,,144%,inactive,,
CC[C@H](C=C[C@@H](C)[C@H]1CC[C@H]2[C@@H]3CC=C4C[C@@H](O)CC[C@]4(C)[C@@H]3CC[C@]12C)C(C)C,,inactive,1.02 µM (active),1.02 µM (active),,0.0575 µM (active),119%,inactive,,
C=C[C@@H]1CN2CCC1C[C@@H]2C(O)c1ccnc2ccc(OC)cc12 (stereo partly specified),3.32 µM (active),,,,,inactive,,10.5 µM (active),inactive,
CCC(c1ccc(O)cc1)C(CC)c1ccc(O)cc1 (stereo unspecified),3.32 µM (active),,0.833 µM (active),,inactive,inactive,,3.32 µM (active),,
